“And” between values parts separate entries of the source, which are not always exact repeats. Equal values may be shown once. Inconclusive results are not listed. Some compounds were tested as several samples or in several runs, with calls that do not always agree. The source made the active and inactive calls. Unless noted, the call rests on the fitted dose curve; in most records, active means well fitted curve in the direction sought with a large enough effect in the repeat runs; inconclusive means weak or mixed curves; inactive means no such curve, though single readings can be large; an effect the other way counts as inactive or inconclusive.
Key:
[1] = qHTS assay for small molecule agonists of the p53 signaling pathway (AID 651631; calls by dose curve; further: nearly all actives have a fitted effect of over 15% in size)
In short: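 HCT-116 p53RE-bla reporter line, 16 h compound treatment at 37 °C, then fluorescence after 2 h with B/G FRET substrate.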

[2] = qHTS assay for small molecules that induce genotoxicity in human embryonic kidney cells expressing luciferase-tagged ATAD5 (AID 651632); further: nearly all actives have a fitted effect of over 15% in size
In short: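 Concentration-response screen for ATAD5 upregulation in HEK293T luciferase reporter cells; 16 hr treatment at 37C, then luminescence after 30 min with Amplite at room temperature.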

[3] = qHTS assay for small molecule agonists of the p53 signaling pathway - cell viability (AID 651633; calls by dose curve; further: nearly all actives have a fitted effect of over 30% in size; further: potency means the concentration at half of the fitted maximal effect)
In short: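 p53RE-bla cells, seeded at 4,000 per well and rested 5 h at 37 C/5% CO2, received compounds in DMSO for 16 h at 37 C. CellTiter-Glo was then added, and luminescence was read after 30 min at room temperature to gauge cytotoxicity.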

[4] = qHTS assay for small molecules that induce genotoxicity in human embryonic kidney cells expressing luciferase-tagged ATAD5 - cell viability (AID 651634; calls by dose curve; further: nearly all actives have a fitted effect of over 25% in size)
In short: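 15.5 hr compound or vehicle exposure of HEK293T cells expressing luciferase-tagged ATAD5 at 37C; live-cell protease activity is read by fluorescence after 30 min of CellTiter-Fluor.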

[5] = qHTS assay for small molecule disruptors of the mitochondrial membrane potential - cell viability (AID 720634; calls by dose curve; further: nearly all actives have a fitted effect of over 20% in size; further: potency means the concentration at half of the fitted maximal effect)
In short: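 In this qHTS format, HepG2 cells plated overnight were pinned with compound, incubated 1 hr, and assayed for ATP luminescence with CellTiter-Glo after m-MPI dye addition.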

[6] = qHTS assay to test for compound auto fluorescence at 590 nm (red) in HepG2 cells (AID 720674)
In short: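 Compound auto-fluorescence is scored relative to Rose Bengal sodium, measured at 540/590 nm in live HepG2 cultures after 1 hr compound contact (37 C, 5% CO2).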

[7] = qHTS assay to test for compound auto fluorescence at 535 nm (green) in HepG2 cells (AID 720675)
[8] = qHTS assay to test for compound auto fluorescence at 460 nm (blue) in HEK293 cells (AID 720678)
In short: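 HEK293, 2,000 cells/well, 10% dialyzed FBS; attach 4-5 hr 37C; pin compound or DMSO; o/n 37C/5% CO2; fluorescence 405/460 nm; triamterene-equivalent units.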

[9] = qHTS assay to test for compound auto fluorescence at 590 nm (red) in HEK293 cells (AID 720679)
In short: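 Intensity at 540nm excitation and 590nm emission is reported as Rose Bengal sodium-equivalent autofluorescence. Measurements followed overnight exposure (37C, 5% CO2) of HEK293 cells, 2,000 per well, to 23 nL compound.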

[10] = qHTS assay to test for compound auto fluorescence at 535 nm (green) in HEK293 cells (AID 720680)
[11] = qHTS assay to test for compound auto fluorescence at 460 nm (blue) in HEK293 cell free culture (AID 720681)
In short: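 Test compounds were pinned into cell-free culture medium (DMEM with 10% FBS) and fluorescence was read directly at Ex/Em 405/460 nm. Signals were expressed as fluorescence equivalents of triamterene, with DMSO vehicle as control.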

[12] = qHTS assay to test for compound auto fluorescence at 590 nm (red) in HEK293 cell free culture (AID 720683)
In short: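 Tox21 10K library compounds were pinned into cell-free DMEM with 10% FBS and fluorescence was read at excitation 540 nm. Activity is expressed as Rose Bengal sodium equivalency.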

[13] = qHTS assay to test for compound auto fluorescence at 590 nm (red) in HepG2 cell free culture (AID 720684)
In short: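 Ex 540 / Em 590 nm read of compound in cell-free MEM (10% FBS). Rose Bengal sodium reference.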

[14] = qHTS assay to test for compound auto fluorescence at 460 nm (blue) in HepG2 cell free culture (AID 720685)
In short: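 Cell-free plates of MEM plus 10% FBS received 23 nL compound or DMSO vehicle; blue-channel (405/460 nm) intensity scored against triamterene as reference fluorophore.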

[15] = qHTS assay to test for compound auto fluorescence at 535 nm (green) in HepG2 cell free culture (AID 720686)
[16] = qHTS assay to test for compound auto fluorescence at 460 nm (blue) in HepG2 cells (AID 720687)
In short: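 Cells (2,000/well in MEM with 10% FBS) attached overnight at 37 C, then were exposed to compound or DMSO for 1 hr at 37 C, 5% CO2. Fluorescence read at Ex/Em 405/460 nm, expressed as triamterene-equivalent signal.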

[17] = target: Glucocorticoid receptor (Homo sapiens) (UniProt P04150); test: qHTS assay to identify small molecule agonists of the glucocorticoid receptor (GR) signaling pathway (AID 720691; active means well fitted activation curve with a large enough effect in the signal ratio in the repeat runs, not every such curve was filed as active; the % refers to the signal ratio)
Sequence of Glucocorticoid receptor (Homo sapiens) (P04150 whole entry, looked up): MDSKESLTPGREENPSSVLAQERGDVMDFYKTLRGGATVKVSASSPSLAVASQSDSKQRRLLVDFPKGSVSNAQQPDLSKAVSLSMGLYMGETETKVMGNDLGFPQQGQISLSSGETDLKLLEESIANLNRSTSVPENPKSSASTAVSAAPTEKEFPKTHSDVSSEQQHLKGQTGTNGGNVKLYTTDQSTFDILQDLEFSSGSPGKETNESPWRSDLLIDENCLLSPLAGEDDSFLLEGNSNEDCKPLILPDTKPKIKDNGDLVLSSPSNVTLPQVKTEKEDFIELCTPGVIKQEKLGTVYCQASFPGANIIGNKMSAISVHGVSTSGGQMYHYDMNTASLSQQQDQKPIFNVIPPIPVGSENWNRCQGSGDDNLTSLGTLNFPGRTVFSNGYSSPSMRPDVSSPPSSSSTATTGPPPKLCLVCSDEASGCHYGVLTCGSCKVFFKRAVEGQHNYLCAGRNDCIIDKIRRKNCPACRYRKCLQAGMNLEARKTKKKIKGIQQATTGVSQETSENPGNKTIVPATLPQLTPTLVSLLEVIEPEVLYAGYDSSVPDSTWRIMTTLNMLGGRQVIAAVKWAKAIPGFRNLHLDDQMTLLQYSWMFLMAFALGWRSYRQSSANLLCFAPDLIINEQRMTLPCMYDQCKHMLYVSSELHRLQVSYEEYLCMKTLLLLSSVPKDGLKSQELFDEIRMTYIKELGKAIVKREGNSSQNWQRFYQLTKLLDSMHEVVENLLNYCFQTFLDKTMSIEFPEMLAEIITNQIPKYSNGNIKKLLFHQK
In short: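 Measures GR pathway activation through a GRE-beta-lactamase reporter stably integrated in HeLa cells, with 18 h compound treatment at 37 C and fluorescence detection using a FRET substrate.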

[18] = target: Glucocorticoid receptor (Homo sapiens) (UniProt P04150); test: qHTS assay to identify small molecule antagonists of the glucocorticoid receptor (GR) signaling pathway (AID 720692; active means well fitted inhibition curve with a large enough effect in the signal ratio in the repeat runs, not every such curve was filed as active; the % refers to the signal ratio)
In short: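 Tox21 10K library screened in concentration-response for blockade of dexamethasone (5 nM final)-induced GRE-bla reporter activity in HeLa cells; 18 h treatment, fluorescence read.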

[19] = qHTS assay to test for compound auto fluorescence at 535 nm (green) in HEK293 cell free culture (AID 720682)
In short: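 Steps: dispense DMEM/10% FBS into empty wells; pin in compound or DMSO; measure fluorescence at 485/535 nm. Values are fluorescein equivalents.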

[20] = qHTS assay for small molecule disruptors of the mitochondrial membrane potential (AID 720635); further: potency means the concentration at half of the fitted maximal effect
In short: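 HepG2 cells (2,000/well) attached overnight at 37C, then took compound for 1 hr at 37C, 5% CO2. Mito-MPS dye was added for 30 min; fluorescence was read at 490/535 nm (monomers) and 540/590 nm (aggregates).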

Measured: Potency

NS(=O)(=O)c1cc2c(cc1Cl)NCNS2(=O)=O
not listed: [19] | [20]
inactive: all other assays above

CN[C@H]1CC[C@@H](c2ccc(Cl)c(Cl)c2)c2ccccc21
active: [3] 29.8 µM
not listed: [1] | [18] | [20]
inactive: all other assays above

CN1CCC[C@H]1c1cccnc1
not listed: [1] | [3] | [17] | [18] | [19]
inactive: all other assays above

O=CC(=O)c1ccccc1
not listed: [1] | [2] | [19] | [20]
inactive: all other assays above

COc1ccc(CN(CCN(C)C)c2ccccn2)cc1
not listed: [1] | [2] | [3] | [5] | [20]
inactive: all other assays above

CC(C)C(=O)Nc1ccc([N+](=O)[O-])c(C(F)(F)F)c1
active: [5] 12.5 µM and 27.3 µM
not listed: [1] | [17] | [18] | [19] | [20]
inactive: all other assays above

CCCCC(CC)C(=O)O (stereo unspecified)
inactive and 6.86 µM (active): [20]
not listed: [1] | [2] | [4] | [17] | [18] | [19]
inactive: all other assays above

C=C1CC[C@H](O)C/C1=C\C=C1/CCC[C@]2(C)[C@@H]([C@H](C)CCCC(C)C)CC[C@@H]12
active: [3] 26.6 µM and 60.6 µM
not listed: [1] | [4] | [18] | [20]
inactive: all other assays above
